Experimental data published in PubChem BioAssay AID583 (Sanford-Burnham Center for Chemical Genomics, 2007).
Where “and” joins values, the source holds several entries; their conditions need not be identical. Equal entries are not always repeated. Hit rate of the full screen: of about 140,000 compounds, about 80 (0.06%) were called active. Only a selection was taken, and actives are over-represented in it overall. A number with no mark means an inactive call. Rule as the data show it: active = displacement above about 50%; inactive = the rest.

Molecular target: Heat shock 70 kDa protein 1A (Homo sapiens) (UniProt P0DMV8)
Sequence (P0DMV8 whole entry, looked up): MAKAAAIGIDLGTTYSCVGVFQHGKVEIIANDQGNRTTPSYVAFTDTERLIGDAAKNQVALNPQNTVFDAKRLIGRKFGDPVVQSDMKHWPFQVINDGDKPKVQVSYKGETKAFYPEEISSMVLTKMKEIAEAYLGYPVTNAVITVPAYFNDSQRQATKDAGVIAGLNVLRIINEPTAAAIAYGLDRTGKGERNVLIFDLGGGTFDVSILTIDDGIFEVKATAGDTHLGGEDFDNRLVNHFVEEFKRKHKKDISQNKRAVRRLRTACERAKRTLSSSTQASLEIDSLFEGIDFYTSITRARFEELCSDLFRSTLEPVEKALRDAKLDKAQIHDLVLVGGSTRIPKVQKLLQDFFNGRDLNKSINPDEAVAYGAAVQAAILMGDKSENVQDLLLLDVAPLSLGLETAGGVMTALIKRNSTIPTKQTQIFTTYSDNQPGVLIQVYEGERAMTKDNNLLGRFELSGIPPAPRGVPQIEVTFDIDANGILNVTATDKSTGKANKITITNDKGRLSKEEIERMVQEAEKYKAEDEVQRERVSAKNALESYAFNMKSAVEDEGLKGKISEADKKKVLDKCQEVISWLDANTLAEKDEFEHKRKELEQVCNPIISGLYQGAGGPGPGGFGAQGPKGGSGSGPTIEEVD
Assay: Hsp70 inhibitors, probe displacement, primary screen, biochemical, fluorescence polarization (AID 583);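 also: plate controls were vehicle for no effect and reference ligand for full effect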
Conditions: mP, at 20 µM, active compounds read high

Row | Compound | displacement
1 | CC(C)C12CN3CCN(CC(C3)C1O)C2 (stereo not given) | 5.4% and 5.3%
2 | CN1C(=O)NC(=O)/C(=C/c2ccc(I)o2)C1=O | 9.4%
3 | COc1cc(/C=N/n2cnnc2)ccc1OC(=O)N(C)C | 0.2%
4 | Cc1ccc(C=C2C(=O)NC(=S)N(c3ccccc3F)C2=O)s1 | -0.4%
5 | CN1C(=O)C(C2c3ccccc3C(=O)N2Cc2ccccc2)C(=O)N(C)C1=O (stereo not given) | -7%
6 | C=CCN1C(=O)/C(=C\c2cccs2)C(=O)NC1=S | 2.1%
7 | O=C1NC(=O)N(c2ccc(Cl)cc2)C(=O)/C1=C/c1ccc(Br)o1 | -0.1%
8 | CC(C)(C)c1ccc(OCCOc2ccccc2C=C2C(=O)NC(=O)NC2=O)cc1 | -4.4%
9 | COC(=O)C[C@]1(C(=O)OC)CN(C#N)N(c2ccc(Cl)cc2)C12c1ccccc1-c1ccccc12 | 10.7%
10 | CCOc1ccc(N2C(=O)/C(=C/c3ccc(C)o3)C(=O)NC2=S)cc1 | -26.6%
11 | CCOc1ccc(N2C(=O)/C(=C/c3ccc(C)cc3)C(=O)NC2=S)cc1 | -3.1%
12 | O=C1NC(=S)N(c2cccc(Cl)c2)C(=O)/C1=C/c1ccc(Cl)cc1 | -2.1%
13 | Cc1cccc(N2C(=O)NC(=O)C(=Cc3ccco3)C2=O)c1 | 9.1%
14 | O=C1NC(=S)N(c2ccccc2)C(=O)/C1=C/c1ccco1 | 83.4% (active)
15 | COc1ccc(N2C(=O)/C(=C/c3ccc(-c4cc(C(=O)O)ccc4Cl)o3)C(=O)NC2=S)cc1 | 5%
16 | O=C1NC(=S)N(c2ccc(F)cc2)C(=O)/C1=C/c1ccc(Br)o1 | 68.7% (active)
17 | CCc1nc2ccccc2c(=O)n1-c1ccc2ccccc2c1 | 0.4%
18 | CCC1(Cc2ccccc2)C(=O)NC(=O)NC1=O | 1.5%
19 | CN1C(=O)NC(=O)/C(=C/c2ccc(Br)o2)C1=O | 2.1%
20 | CN1C(=O)C(=Cc2cccn2-c2cccc([N+](=O)[O-])c2)C(=O)N(C)C1=O | -8.6%
21 | COc1ccc(N2C(=O)/C(=C/c3ccc(I)o3)C(=O)NC2=S)cc1 | 92% (active)
22 | O=C1NC(=S)N(c2cccc(Br)c2)C(=O)/C1=C/C=C/c1ccccc1 | -13.2%
23 | O=C1CN=C(c2cccs2)c2c(sc3c2CCCC3)N1 | 0.2%
24 | CCOc1ccc(N2C(=O)NC(=O)/C(=C\c3ccc(C)o3)C2=O)cc1 | -5.2%
25 | CC(C)c1ccc(N2C(=O)NC(=O)/C(=C/c3ccco3)C2=O)cc1 | -1.4%
26 | C#CCNc1ccncc1S(=O)(=O)NC(=O)NC(C)C | 5.1%
27 | C=CCN1C(=O)/C(=C\c2cccn2-c2cccc([N+](=O)[O-])c2)C(=O)NC1=S | 60.8% (active)
28 | COc1ccccc1N1CCN(Cc2ccccc2F)CC1 | -0.6%

Row | Compound | displacement
29 | CN(C)c1ccc(C=C2C(=O)NC(=S)N(c3ccccc3F)C2=O)cc1 | -0.7%
30 | Cc1c(C(=O)N2CCC3(CC2)OCCO3)sc2ncnc(N(C)c3ccccc3)c12 | 0.4%
31 | c1ccc(CN2CCN(C3CCCCC3)CC2)cc1 | -0.7%
32 | CCOC(=O)N1CCN(C(C)C(=O)c2c[nH]c3ccccc23)CC1 (stereo not given) | -0.3%
33 | CCOc1ccc(N2C(=O)/C(=C/c3cc(Cl)ccc3O)C(=O)NC2=S)cc1 | 0.9%
34 | CCOc1ccc2ccccc2c1/C=C1\C(=O)NC(=S)N(c2ccccc2)C1=O | 3.3%
35 | C=CCN1C(=O)NC(=O)C(=Cc2cccn2C)C1=O | 0.2%
36 | O=C1NC(=O)N(c2ccccc2)C(=O)/C1=C/c1ccoc1 | -9.7%
37 | CCC(=O)N1N=C2C3CCN(CC3)C2C1c1ccc([N+](=O)[O-])cc1 (stereo not given) | -5.5%
38 | O=C1NC(=S)N(c2ccccc2F)C(=O)C1=Cc1ccco1 | 96.8% (active)
39 | CCOc1ccc(NC(=S)NC2CN3CCC2CC3)cc1 (stereo not given) | -0.4%
40 | CCOC(=O)C1C(=O)NC2(C)CC1c1cc(OC)ccc1O2 (stereo not given) | 7.2%
41 | CN1CCN(c2nccc3c2ncn3C)CC1 | -5.2%
42 | c1cc(CN2CCN(C3C4CC5CC(C4)CC3C5)CC2)ccn1 (stereo not given) | 5.7%
43 | O=C1NC(=S)N(c2cccc(Br)c2)C(=O)/C1=C/c1cccs1 | -3%
44 | Cn1cccc1/C=C1/C(=O)NC(=S)N(c2ccc(Cl)cc2)C1=O | 36.4%
45 | CCC(C)N=Cc1c(O)n(-c2ccccc2)c(=O)[nH]c1=O (stereo not given) | -0.1%
46 | O=C1NC(=O)N(c2cccc(Br)c2)C(=O)/C1=C/c1ccco1 | 98.6% (active)
47 | Cc1cccnc1NC1=NCC(C)S1 (stereo not given) | 3.9%
48 | O=S(=O)(c1ccccc1)N1CC1c1ccccc1 (stereo not given) | 0.1%
49 | CCOc1ccc(N2C(=O)/C(=C/c3ccc(Br)o3)C(=O)NC2=S)cc1 | 84.5% (active)
50 | O=C1NC(=S)N(c2cccc(Br)c2)C(=O)/C1=C/c1ccco1 | 95.8% (active)
51 | C=CCN1C(=O)/C(=C\c2cccn2-c2ccc([N+](=O)[O-])cc2)C(=O)NC1=S | 20.3%
52 | CCN1C(=O)/C(=C/c2cccn2C)C(=O)NC1=S | 72.7% (active)
53 | CCOc1ccc(N2C(=O)/C(=C/c3ccco3)C(=O)NC2=S)cc1 | 92% (active)
54 | COc1ccc(CN2C(=O)NC(=O)/C(=C\c3ccoc3)C2=O)cc1 | -10%
55 | CCN1C(=O)/C(=C/c2ccoc2)C(=O)NC1=S | 73.6% (active)
